IL-1B inflam inh: blocks inflammasome-driven IL-1 beta release | THP-1 LPS/ATP IL-1B secretion, AlphaLISA, 16 h; hits give low values | activity change, % at 57.5 µM | 360,000 compounds, 4.7% hits | AID 743279; in the data active = activity change below about -50%; inconclusive = mostly about -30% to -49%
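THP-1 cells pretreated 1 hr with compounds (up to 57.5 uM final), then stimulated with LPS (250 ng/mL final) plus ATP (1.25 mM final); secreted IL-1B measured by AlphaLISA after 16 hr, decreased signal indicating inhibition.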
HT1080-NT tox: kills 2HG-producing HT-1080-NT fibrosarcoma cells | HT-1080-NT fibrosarcoma viability, CellTiter-Glo ATP luminescence, 48 h | Potency, µM (series often up to 46.1 µM), hits mostly cytotoxic | 360,000 compounds, 1.6% hits | AID 686970;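 also: NT is the 2HG producing partner of a matched IDH1 knockdown line; nearly all actives have a fitted effect of over 55% in size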
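Luminescent CellTiter-Glo readout after 48 hours of compound exposure at 37 degrees C defined viability of HT-1080-NT cells. Activity was normalized to DMSO wells and cell-free media wells; concentration-response curves were fitted and assigned curve classes.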
DT40 TDP1 CPT: DT40-hTDP1 cell growth loss with CPT | chicken DT40 Tdp1-/-;hTDP1 cells + 20 nM CPT, ATP luminescence, 48 h | 420,000 compounds, 12% hits | Potency, µM (series often up to 46.2 µM), usual class: inhibitors; also: nearly all actives have a fitted effect of over 55% in size
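Chicken DT40 Tdp1-/- cells complemented with human TDP1, 400 cells/well, exposed to compounds plus 20 nM camptothecin for at least 48 h at 37 C; viability read as ATP content by CellTiter-Glo luminescence.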
TDP1 cell noCPT: qHTS for Inhibitors of human tyrosyl-DNA phosphodiesterase 1 (TDP1): qHTS in cells in absence of CPT. DT40 Tdp1-/- hTDP1 cells, no CPT, ATP luminescence, 48 h. Potency, µM (top dose mostly 46.2 µM), hits mostly inhibitors. 420,000 compounds, 15% hits; also: nearly all actives have a fitted effect of over 55% in size
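Growth of hTDP1-complemented DT40 Tdp1-knockout cells is measured by ATP luminescence after at least 48 hr compound exposure at 37 °C, with DMSO substituting for the 20 nM CPT used in the parallel screen.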
HT1080 IDH1KD tx: HT-1080 IDH1 knockdown cell toxicity (counter line); HT-1080 IDH1 knockdown viability, ATP luminescence, 48 h; Potency, µM (top dose mostly 46.1 µM), usual class: cytotoxic; 360,000 compounds, 2% hits; AID 686971
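% activity derives from luminescence (CellTiter-Glo), normalised to DMSO and no-cell wells. HT-1080-IDH1KD cells, 750/well, had 48 h compound exposure at 37 °C.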
ELG1 DNA repair: ELG1-dependent DNA repair inhibition; HEK293T ELG1-luciferase reporter, luminescence, 16 h; DNA damage induced by 5-fluorouridine; 330,000 compounds, 2.3% hits; Potency, µM (highest dose often 46.1 µM), hits mostly inhibitors; also: nearly all actives have a fitted effect of over 55% in size
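DMSO vehicle served as the neutral condition. Each well held 2,000 cells given 5-fluorouridine plus compound; after 16 hr at 37 °C/5% CO2, ONE-Glo was added and luciferase measured 30 min later.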
Numbers stand for hits; . = inactive; ? = inconclusive; / = no result shown. Most compounds without a hit are left out; they make up all but 19% or so of the library. Unless noted, calls follow the shape of the dose curve; as a rule, active = well fitted curve in the direction sought with a large enough effect; inconclusive = small, poorly fitted or top-dose-only effect, or another doubt; inactive = no such curve, though single readings can be large; an effect the other way counts as inactive or inconclusive.

SMILES	IL-1B inflam inh	HT1080-NT tox	DT40 TDP1 CPT	TDP1 cell noCPT	HT1080 IDH1KD tx	ELG1 DNA repair
CCOC(=O)[C@]12Cc3c(cc(OC)c(OC)c3OC)[C@H]1N(C)C(=O)c1ccccc12	-54.8	.	?	20.6µM	.	/
CC12Cc3cnoc3C=C1CCC1C2CCC2(C)C1CCC2(C)O (centres undefined)	-50	.	?	?	.	/
CC(C)CN1Cc2ccccc2-n2nncc2C1	.	.	.	.	.	/
Cn1c(O)c(/C=N/N2CCOCC2)c(=O)[nH]c1=S	.	.	.	.	.	?
COc1ccc(S(=O)(=O)N(C)C[C@H]2OCCCC[C@H](C)Oc3ccc(N(C)C)cc3C(=O)N([C@H](C)CO)C[C@@H]2C)cc1	.	.	?	?	.	/
Cc1ccc(S(=O)(=O)CC(=O)c2cc(C)c(OC(=O)N(C)C)c(C)c2)cc1	.	.	?	?	.	.
CCN(C[C@H]1N[C@@](C)(C(=O)OC)[C@H]2C(=O)N(Cc3ccccc3)C(=O)[C@@H]12)C(=O)Nc1ccc(C)cc1	.	.	.	?	.	.
Cc1nnc(NC(=O)c2cccn(Cc3ccccc3)c2=O)s1	/	/	.	.	/	/
C[C@]12CCC3C(CC[C@H]4CC(=O)CC[C@]34C)C1CCC2=O (some centres undefined)	.	.	?	?	.	.
O=C(c1ccncc1)N1CCC[C@@]2(CCN(Cc3nccs3)C2)C1	/	/	.	.	/	/
OCCN1CCN(CCCN2c3ccccc3Sc3ccc(C(F)(F)F)cc32)CC1	-57	13µM	16µM	18µM	23µM	.
Cn1cccc1C1CCCN1CC(=O)Nc1ccc(C#N)c(Cl)c1 (centres undefined)	.	.	?	?	.	?
ClC1=C(Cl)[C@]2(Cl)[C@@H]3[C@H]4C[C@H]([C@@H]5O[C@H]45)[C@@H]3[C@@]1(Cl)C2(Cl)Cl	/	/	.	?	/	/
O=C(CF)NC(NC(=S)Nc1cccc([N+](=O)[O-])c1)C(Cl)(Cl)Cl (centres undefined)	.	.	21µM	?	.	.
COc1ccc(CNCCc2c(C)[nH]c3ccc(OC(F)(F)F)cc23)c(OC)c1	-95.5	20.6µM	4.61µM	1.84µM	23.1µM	1.03µM
CC1=NN(Cc2c[nH]c3ccccc23)C(C)(C)C1	.	.	.	.	.	.
COc1ccc(Cn2c(=O)oc3ccc(C)cc32)cc1OC	.	.	15µM	18µM	.	.
COC(=O)C1=C(c2ccc(-c3ccccc3)c(F)c2)C[C@@H]2CC[C@H]1N2C(=O)NC1CC1	?	.	4.1µM	9.2µM	.	.
Cc1nnc2n1-c1sc(Br)cc1C(c1ccccc1Cl)=NC2	/	/	.	?	/	/
CCN(CC)CCCN=Cc1c(O)n(CCc2ccc(F)cc2)c(=O)[nH]c1=O	.	.	.	.	.	.
COC(=O)C1=C(c2ccc(-c3ccccc3)c(F)c2)C[C@@H]2CC[C@H]1N2C(=O)NC(C)C	.	.	13µM	18µM	.	.
COc1ccc2c3c1O[C@H]1[C@@H](O)C=C[C@H]4[C@@H](C2)N(C)CC[C@@]341	/	/	.	.	/	/
CCOc1ccccc1NC(=O)NCc1ccc2c(c1)CCN2C(=O)c1ccccc1	/	/	23µM	16µM	/	/
COC(=O)C1=C(c2ccccc2)C[C@@H]2CC[C@H]1N2C(=O)N1CCC(O)CC1	.	.	.	.	.	/
Cc1cccc2sc(NC(=O)c3cccn(Cc4ccccc4)c3=O)nc12	/	/	?	13µM	/	/
CN1C(=O)C(=Cc2ccc(N3CCCCCC3)o2)C(=O)N(C)C1=S	.	.	?	23µM	.	?
CCN(CC)S(=O)(=O)c1ccc(C(=O)NC(=S)N2CCN(c3ccccc3O)CC2)cc1	.	.	?	18µM	.	/
c1ccc2c(c1)Sc1ccccc1N2C[C@@H]1CN2CCC1CC2	/	/	.	.	/	/

Compound activity deposited in PubChem by National Center for Advancing Translational Sciences (NCATS).
